Data: the supplement of paper PMC10515830
Where a name gives a salt, the structure may show the parent alone.

Key:
Details in all cases: 10 µM; exposure time 6 h
[1] = system: Danio rerio larvae (5 dpf); test: difference in excitability vs DMSO (percentage points); higher = more excitable than DMSO
In short: (§1)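 Wild-type zebrafish larvae at 5 dpf were kept in 96-well plates and exposed for 6 h to 100 µL egg water holding library compound at a final concentration of 10 µM. From 3 h into exposure, the plates were held at 28.5 ℃ and photographed every 6 s through a 3-h programme of moving lines and 100 ms, 400Hz tones. Each behaviour was scored by Z-LaP Tracker, a DeepLabCut model, and averaged over 48 larvae per compound. Every value gives the compound mean minus the vehicle control mean, in percentage points.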

[2] = system: Danio rerio larvae (5 dpf); test: difference in startle response vs DMSO (percentage points); higher = stronger startle than DMSO
In short: as §1

[3] = system: Danio rerio larvae (5 dpf); test: difference in activity during first hour vs DMSO (percentage points); higher = more activity than DMSO
In short: as §1

[4] = system: Danio rerio larvae (5 dpf); test: difference in habituation to acoustic stimuli vs DMSO (percentage points); higher = more habituation than DMSO
In short: as §1

[5] = system: Danio rerio larvae (5 dpf); test: difference in combined optomotor response to red, green and blue moving lines vs DMSO (percentage points); higher = stronger optomotor response than DMSO
In short: as §1

Compound	difference in excitability [1]	difference in startle response [2]	difference in activity during first hour [3]	difference in habituation to acoustic stimuli [4]	difference [5]
O=C(O)CCCN1CCC(O[C@@H](c2ccc(Cl)cc2)c2ccccn2)CC1 [Bepotastine (besylate)]	13.3	3.74	0.00178	0.195	1.29
C[C@](N)(Cc1ccc(O)c(O)c1)C(=O)O [L-(-)-α-Methyldopa]	2.76	-2.74	3.45	-1.83	6
C#C[C@]1(O)CC[C@H]2[C@@H]3CCc4cc(OC)ccc4[C@H]3CC[C@@]21C [Mestranol]	23	-9.55	-22.7	1.6	-16.5
CCCCCCCCCCCCCCCC(=O)OC/C=C(C)/C=C/C=C(C)/C=C/C1=C(C)CCCC1(C)C [Retinyl Palmitate]	6.81	5.22	3.08	2.4	-4.44
COC(=O)[C@H](c1ccccc1Cl)N1CCc2sccc2C1 (racemic) [(±)-Clopidogrel (hydrochloride)]	11.3	3.2	-4.36	-3.13	8.08
OCCOc1ccc(/C(=C(/CCCl)c2ccccc2)c2ccccc2)cc1 [Ospemifene]	6.62	-3.99	-12.6	-8.31	-16.5
CCCNCC(O)COc1ccccc1C(=O)CCc1ccccc1 (stereo not given) [Propafenone (hydrochloride)]	14.4	-3.28	8.84	0.424	6.51
CCN1CCN(Cc2ccc(Nc3ncc(F)c(-c4cc(F)c5nc(C)n(C(C)C)c5c4)n3)nc2)CC1	21.9	1.59	-3.04	0.786	2.57
NC(N)=Nc1nc(CSCC/C(N)=N/S(N)(=O)=O)cs1 [Famotidine]	-2.4	-1.19	-7.05	6.6	-3.11
CCCc1c2oc(C(=O)O)cc(=O)c2cc2c(=O)cc(C(=O)O)n(CC)c12 [Nedocromil (sodium salt)]	-1.27	3.78	-6.98	7.47	-2.49
COc1cc2nc(N(C)CCCNC(=O)C3CCCO3)nc(N)c2cc1OC (stereo not given) [Alfuzosin (hydrochloride)]	9.01	2.43	5.63	-6.84	1.55
CCCCC[C@H](O)CC[C@@H]1[C@H]2Cc3cccc(OCC(=O)O)c3C[C@H]2C[C@H]1O [Treprostinil]	-4.04	-1.85	4.94	-2.5	-6.11
CC[N+](C)(C)c1cccc(O)c1 [Edrophonium (chloride)]	-0.775	-0.613	5.67	7.33	3.51
CC1COc2c(N3CCN(C)CC3)c(F)cc3c(=O)c(C(=O)O)cn1c23 (stereo not given) [Ofloxacin]	5.76	3.75	9.1	-0.318	1.41
C[C@H]1[C@H](NC(=O)/C(=N\OC(C)(C)C(=O)O)c2csc(N)n2)C(=O)N1S(=O)(=O)O [Aztreonam]	-7.88	8.41	8.84	5.95	-0.4
CC(C)(C)NC[C@H](O)COc1nsnc1N1CCOCC1 [Timolol (maleate)]	6.66	-3.72	0.276	-0.906	6.47
O=C(O)c1cc(/N=N/c2ccc(S(=O)(=O)Nc3ccccn3)cc2)ccc1O [Sulfasalazine]	11.1	2.87	12.9	-2.35	4.25
COc1cccc2c1C(=O)c1c(O)c3c(c(O)c1C2=O)C[C@@](O)(C(C)=O)C[C@@H]3O[C@H]1C[C@H](N)[C@H](O)[C@H](C)O1 [Daunorubicin (hydrochloride)]	19.8	4.36	-3.27	5.5	-1.09
FCOC(C(F)(F)F)C(F)(F)F [Sevoflurane]	-1.7	2.93	0.0224	4.17	-3.43
CN1CCC(=C2c3ccccc3C=Cc3ccccc32)CC1 [Cyproheptadine (hydrochloride hydrate)]	6.61	-4.47	-3.08	-11.2	-16.4
CC1=C(CC(=O)O)c2cc(F)ccc2/C1=C\c1ccc([S+](C)[O-])cc1 (stereo not given) [Sulindac]	6.96	0.529	10.8	0.634	-2.61
CC(C)(C)NCC(O)c1ccc(O)c(CO)c1 (stereo not given) [Salbutamol]	8.67	1.17	20.7	-4.78	5.67
N=C(N)c1ccc(OCCCCCOc2ccc(C(=N)N)cc2)cc1 [Pentamidine]	17	5.88	-2.12	0.725	5.19
COc1ccc(C[C@@H](C)NC[C@H](O)c2ccc(O)c(NC=O)c2)cc1 [Arformoterol (tartrate)]	10.3	-8.57	39	-7.89	-2.14
Cc1cn(-c2cc(NC(=O)c3ccc(C)c(Nc4nccc(-c5cccnc5)n4)c3)cc(C(F)(F)F)c2)cn1 [Nilotinib]	28.8	-3.62	-6.05	-1.02	-2.49

Compound	difference in excitability [1]	difference in startle response [2]	difference in activity during first hour [3]	difference in habituation to acoustic stimuli [4]	difference [5]
CCCC(=O)O[C@]1(C(=O)COC(C)=O)CC[C@H]2[C@@H]3C[C@H](F)C4=CC(=O)C=C[C@]4(C)[C@@]3(F)[C@@H](O)C[C@@]21C [Difluprednate]	3.2	2.35	6.57	4.62	-1.11
CNCCCC12CCC(c3ccccc31)c1ccccc12 [Maprotiline (hydrochloride)]	-2.87	5.37	-7.95	0.965	2.3
COc1cccc(N2CCN(C3=Nc4c(F)cccc4[C@H](CC(=O)O)N3c3cc(C(F)(F)F)ccc3OC)CC2)c1 [Letermovir]	9.24	-3.2	13.2	-5.75	-3.3
COc1ccc(S(=O)(=O)Nc2ccccc2CN(C)C/C=C/c2ccc(Cl)cc2)cc1 [KN-92 (hydrochloride)]	7.68	-0.787	-17.8	-4.48	-1.81
OC[C@@H](O)[C@@H](O)[C@H](O)[C@H](O)CO [D-Mannitol]	1.16	-0.914	5.26	3.53	4.85
CCc1ccc(CCOc2ccc(CC3SC(=O)NC3=O)cc2)nc1 (stereo not given) [Pioglitazone (hydrochloride)]	12.4	-4.66	-15.3	6.03	3.69
CN(C)CCOc1ccc(/C(=C(/CCCl)c2ccccc2)c2ccccc2)cc1 [Toremifene (citrate)]	4.69	-6.57	9.64	-7.15	-13.3
O=C1c2cccc3c2[C@H](CCC3)CN1[C@@H]1CN2CCC1CC2 [Palonosetron (hydrochloride)]	16.7	-3.75	19.7	2.14	4.37
CN1CCC[C@@H]1Cc1c[nH]c2ccc(CCS(=O)(=O)c3ccccc3)cc12 [Eletriptan]	0.175	-8.65	6.02	-5.47	-0.217
CC(=O)N[C@@H](CS)C(=O)O [N-acetyl-L-Cysteine]	-2.2	3.63	14.1	-5.17	-0.176
CC(C)C[C@H](NC(=O)[C@H](Cc1ccccc1)NC(=O)c1cnccn1)B(O)O [Bortezomib]	2.69	2.81	3.67	-1.33	-0.842
CC=CC1=C(C(=O)O)N2C(=O)[C@@H](NC(=O)[C@H](N)c3ccc(O)cc3)[C@H]2SC1 [Cefprozil]	11.3	-8.07	1.23	4.8	-4.03
COc1cc2c(cc1Cc1cccc(Cl)c1F)c(=O)c(C(=O)O)cn2[C@H](CO)C(C)C [Elvitegravir]	4.89	-9.84	6.05	0.943	-4.56
Clc1ccc(CSC(Cn2ccnc2)c2ccc(Cl)cc2Cl)cc1 (stereo not given) [Sulconazole (nitrate)]	11.3	-12.7	-17.2	-12	-16.4
CO[C@@]1(NC(=O)C2SC(=C(C(N)=O)C(=O)O)S2)C(=O)N2C(C(=O)O)=C(CSc3nnnn3C)CS[C@@H]21 (stereo not given in full) [Cefotetan (sodium salt)]	-4.63	4.7	10.3	7.15	-1.08
CCCCN1CCCCC1C(=O)Nc1c(C)cccc1C (stereo not given) [Bupivacaine]	0.996	-2.63	13.4	2.63	6.71
N[C@@H]1CCCCN(c2c(F)cc3c(=O)c(C(=O)O)cn(C4CC4)c3c2Cl)C1 [Besifloxacin (hydrochloride)]	13	0.0054	5.97	-5.08	0.455
Nc1nc(CC(=O)Nc2ccc(CCNC[C@H](O)c3ccccc3)cc2)cs1 [Mirabegron]	15.7	-0.811	3.64	-4.56	3.08
NNC(=O)c1ccncc1 [Isoniazid]	6.63	4.93	12.7	-2.52	6.66
CCN1CCN(C(=O)N[C@@H](C(=O)N[C@@H]2C(=O)N3[C@@H]2SC(C)(C)[C@@H]3C(=O)O)c2ccccc2)C(=O)C1=O [Piperacillin (sodium salt)]	2.92	2.6	14.2	-3.02	5.57
CN(N=O)C(=O)N[C@@H](C=O)[C@@H](O)[C@H](O)[C@H](O)CO [Streptozotocin]	-0.24	-1.97	-9.76	-6.76	-1.53
CC(=O)NO [Acetohydroxamic Acid]	12	9	-12.9	3.36	-4.35
CC1=NN(c2ccccc2)C(=O)C1	2.26	-0.112	-1.37	-1.34	4.56
CCOC(=O)C1=C[C@@H](OC(CC)CC)[C@H](NC(C)=O)[C@@H](N)C1 [Oseltamivir (phosphate)]	1.51	3.38	8.28	-5.42	3.62
